Hits are enriched below; roughly 2.1% of the tested compounds scored in any of these assays.
aSyn rescue – inhibitors of alpha-synuclein toxicity in yeast. Yeast expressing alpha-synuclein, growth rescue, BacTiter-Glo, 24 h. Potency, µM (highest dose often 46.1 µM), most hits filed as activators. hit rate 0.14% among 370,000. AID 652106; note: nearly all actives have a fitted effect of over 65% in size
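Screening used galactose-induced yeast with toxic alpha-synuclein levels, exposed to compound for 24 hr at 30 deg C. Cell growth, read with BacTiter-Glo luminescence, gave the measured signal.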
Abeta rescue – restores growth of yeast expressing A-beta42 peptide; Potency, µM (titrated, usually from 46.1 µM), usual class: activators; AID 1347071; hit rate 0.063% among 410,000; yeast expressing A-beta42, growth rescue, OD600, 48 h; response scale: 0% DMSO, 100% iron-clioquinol control; note: nearly all actives have a fitted effect of over 55% in size
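Growth rescue measured by 600 nm absorbance after 48 h yeast culture at 30 C with compound. Values normalized between DMSO and an equimolar ferric chloride plus clioquinol control.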
FUS suppressor – FUS proteinopathy suppression in yeast. S. cerevisiae FUS-expressing, growth rescue, OD600, 24 h. Potency, µM (top dose mostly 76.6 µM), hits mostly activators. hit rate 0.24% among 390,000. AID 1347120; note: nearly all actives have a fitted effect of over 55% in size
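Absorbance at 600 nm, taken 24hr after compound addition, measured rescue of FUS-yeast growth at 30C. Induction used 2% galactose with seeding at OD 0.005. Controls: CP55940 from 92uM final, DMSO only.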
TDP43 rescue – inhibitors of TDP-43 toxicity in yeast; Potency, µM (titrated, usually from 46.1 µM), actives largely listed as activators; TDP-43 expressing yeast growth rescue, BacTiter-Glo, 24 h; hit rate 1.8% among 410,000; note: nearly all actives have a fitted effect of over 50% in size
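Galactose-induced TDP-43 yeast, OD600=0.02, compound pinned; 24 hr, 30 deg C; BacTiter-Glo luminescence for growth. Inhibitors of TDP-43 toxicity read as activators.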
Numbers stand for hits; - = inactive; ? = inconclusive; . = no result given; [ ] = remark or other dose. Calls come from the whole dose curve; as a rule, active = well fitted curve in the direction sought with a large enough effect; inconclusive = small, poorly fitted or top-dose-only effect, or another doubt; inactive = no such curve, though single readings can be large; an effect the other way counts as inactive or inconclusive.

SMILES	aSyn rescue	Abeta rescue	FUS suppressor	TDP43 rescue
O=C(/C=C/c1ccccc1)Nn1c(-c2cccs2)nc2ccccc2c1=O	-	-	-	-
C=CCc1ccccc1OCC(=O)N/N=C/c1ccc(OC(C)=O)cc1OC(C)=O	13µM	-	-	-
Cc1ccc2c(c1)N(C(=O)CCC(=O)NCc1cccc(F)c1)CC(C)O2 (stereo unspecified)	.	-	-	-
Cc1ccc(CNC(=O)c2ccc(CSCc3ccccc3C)o2)cc1	.	-	-	?
CC1(C(=O)NCCc2ccccc2)Cc2c(-c3ccc4c(c3)OCO4)ccnc2O1 (stereo unspecified)	-	-	-	-
CCCCCc1cc[n+](CC(=O)c2ccccc2)cc1	-	.	.	.
Cc1cccc2sc(NNC(=O)c3ccc4c(c3)OCCO4)nc12	-	?	-	35µM
COc1ccc(CCNc2cc(C)nc3c(-c4ccc(Cl)cc4)cnn23)cc1OC	-	-	?	17.8µM
CSCCC(c1nc2ccccc2[nH]1)n1c(=O)c(-c2cc3ccccc3[nH]2)nc2ccccc21 (stereo unspecified)	-	?	-	18µM
Cc1c(C(=O)NCCCN2CCCCC2)oc2ccc3c(c12)C(O)CC1(CCCCC1)O3 (stereo unspecified)	-	-	-	-
Cc1nc([N+](=O)[O-])cn1CC(=O)c1ccc2c(c1)OCCCO2	-	.	.	.
COc1ccc([N+](=O)[O-])cc1NC(=O)C(C)Sc1ccc(C)cc1 (stereo unspecified)	-	-	.	13µM
O=[N+]([O-])c1cc(/C=N/O)ccc1SCc1ccccc1	-	-	-	-
Cc1ccc(CCNC(=O)C2CCCN(S(=O)(=O)c3c(C)noc3/C=C/N(C)C)C2)cc1 (stereo unspecified)	-	-	20µM	-
S=C(N/N=C/c1ccc(Cl)cc1)N1CCOCC1	-	?	.	?
COc1cccc(-n2ccnc2SCC(=O)Nc2cccc3ccccc23)c1	.	-	?	15.8µM
Cc1nc(CS(=O)(=O)c2ccccc2)cc(Sc2ccc(Cl)cc2)n1	-	-	-	?
O=C1C=C(c2ccc(-c3ccccc3)cc2)C[C@@H](c2ccc(F)cc2)C1	-	-	-	-
C[C@@H]1COc2cc(Br)ccc2S(=O)(=O)N1Cc1cn(CCC2OCCO2)nn1	.	.	-	.
Cc1cc(C)c2c(CC(=O)O)coc2c1	-	-	-	12.6µM
COc1ccc(Cl)cc1-c1cc(C(=O)NCc2ccco2)[nH]n1	-	-	-	?
CC1Cc2ccccc2N1C(=S)NC1CCCC1 (stereo unspecified)	-	13µM	-	?
COC(=O)[C@]1(CNC(C)=O)CC(=O)N(Cc2ccc(Cl)cc2)[C@@H]1c1ccc(OC)cc1	.	.	-	.
O=Nc1c(O)n(Cc2ccccc2)c2ccccc12	-	-	-	-
Cc1cc(C)c2c(CCl)cc(=O)oc2c1	-	-	-	7.08µM
SMILES	aSyn rescue	Abeta rescue	FUS suppressor	TDP43 rescue
Cn1nnnc1SCCCNCc1cc(Br)ccc1OCc1ccccc1F	.	-	-	-[9.22 µM]
CCc1nc(SCC(=O)Nc2nc3c(s2)CCCC3)c2ccccc2n1	-	-	-	10µM
Cc1ccc(NC(=O)c2cc(S(=O)(=O)NCCC3=CCCCC3)ccc2F)cc1	-	-	.	22µM
O=C1C=C(/C=C/c2ccccc2)C[C@@H](c2ccc3c(c2)OCO3)C1	-	-	-	20µM
O=C(c1ccc2c(=O)n(CC3CCCO3)c(=S)[nH]c2c1)N1CCN(C(=O)c2ccco2)CC1 (stereo unspecified)	-	.	.	.
CCCNC(=O)c1csc(Nc2cccc3ccccc23)n1	-	-	-	32µM
Cc1ccccc1-c1cc(C(=O)NCc2ccc(OC(F)(F)F)cc2)n(CC2CC(c3cccnc3)=NO2)n1 (stereo unspecified)	-	-	22µM	?
COc1ccc(NC(=O)CC2C(=O)N(c3ccc(C)cc3)C(=O)N2Cc2ccc(C)cc2)cc1 (stereo unspecified)	.	-	-	-
Cc1ccc(SCc2nc(N)nc(Nc3ccccc3C)n2)cc1C	-	-	?	18µM
O=C(Oc1ccc(Br)cc1C(=S)N1CCCC1)c1ccccc1F	-	-	.	15.8µM
Cc1ccc(SCC(=O)Nc2nccs2)cc1	-	-	-	11µM
O=C(Nc1nc2ccccc2s1)C1c2ccccc2Oc2ccccc21	-	-	-	10µM
Cc1ccccc1-n1c(-c2csc(C)c2C)n[nH]c1=S	-	4.5µM	-	?
CCCNC(=O)CNC(=S)N(Cc1ccccc1F)C1CCCCC1	-	-	-	?
CC(C)CN1CN2Cc3ccccc3C2CS1(=O)=O (stereo unspecified)	.	.	-	.
Cc1cccc2sc(NNC(=O)c3ccc(S(=O)(=O)N4CCCC(C)C4)cc3)nc12 (stereo unspecified)	-	-	?	5.6µM
N#Cc1ccccc1N1CCN(S(=O)(=O)c2ccc3c(c2)CCC(=O)N3)CC1	.	.	-	.
C/C(=N/NC(=O)c1ccncc1)c1cc2ccc(O)cc2oc1=O	-	-	.	-
O=C1c2ccccc2NC(c2cn[nH]c2-c2ccc(Cl)cc2)N1O (stereo unspecified)	-	-	25µM	-
O=C(COC(=O)/C=C/c1ccc(F)cc1)NCC1CCCO1 (stereo unspecified)	-	-	-	-
COc1ccc(CNc2cccc(F)c2)cc1Br	-	-	.	13µM
Cc1ccc(C(=O)Oc2oc(-c3ccco3)nc2C=Nc2ccc(Cl)cc2)cc1	-	-	.	6.3µM
COc1ccc(Oc2nnnn2-c2ccccc2)cc1	-	-	-	11.2µM
CCCC[C@H]1C2CC(OC(=O)Nc3ccccc3)C(C2)[C@H]2CCCCN21 (stereo partly specified)	.	.	-	.
CC(C)c1ccc(C2=CC(c3cccc(Cl)c3)n3c(nc4ccccc43)N2)cc1 (stereo unspecified)	.	-	-	18µM
SMILES	aSyn rescue	Abeta rescue	FUS suppressor	TDP43 rescue
Cc1cc(C)c(S(=O)(=O)N2CCN(C(=O)C3CCCO3)CC2)c(C)c1 (stereo unspecified)	-	-	-	-
Cc1ccc(-c2nnc(SCC(=O)c3ccc(Cl)cc3)n2-c2ccccc2)cc1	.	-	-	-
CCOC(=O)N1C(=O)[C@](c2ccc(Cl)cc2)(C(C)C)N1C(=O)OCC	-	-	-	16µM
N#CC1CCN(c2nc(-c3ccc(Br)cc3)cs2)CC1	.	.	-	.
COCCNc1nc(C)cc(-c2cc(-c3ccc(Cl)cc3)on2)n1	-	-	-	?
Cc1ccc(C(=O)N2CCN(c3cccc(C)c3C)CC2)o1	-	-	-	13µM
C=Cc1ccc(C2=CC(=O)C[C@H](c3ccc(OC)cc3)C2)cc1	-	-	-	-
Cc1nc(CNS(=O)(=O)c2cccc(F)c2)cs1	-	-	-	-
C[C@H]1[C@@H](N(C)CC2CCCCC2)CC[C@@]23CCCN2C(=O)CCC[C@@H]13	.	.	-	.
Cc1cccc2sc(N3CCN(C(=O)CS(=O)(=O)c4ccc(F)cc4)CC3)nc12	.	-	-	13µM
COc1ccc2c(c1)CN1CN(Cc3ccc(F)cc3)S(=O)(=O)CC21 (stereo unspecified)	.	.	-	.
CCOC(=O)C(=CNNc1ccccc1)C(=O)OCC	?	-	-	13µM
Cc1nn(-c2ccccc2)c2sc(C(=O)NC3CCCCCCC3)cc12	.	.	-	.

Compound activity from PubChem.
